smiles,measurement,setting,value
Cl.Cn1ccc(-c2cccc(Nc3ccnc4cc(-c5nccs5)ccc34)c2)n1 [GW525701],Kd,PAK7,> 10 µM
CC(C)(C)c1ccc(-n2cnc3c(N)ncnc32)cc1 [SKF-97263],Kd,PIK3C2B,8.3 µM
same,Kd,PIK3CA,> 10 µM
CSc1nn2c(=O)cc(N3CCOCC3)nc2n1Cc1cccc(Cl)c1Cl [GSK2347225],Kd,PIK3C2B,0.36 µM
same,Kd,PIK3CB,0.0008 µM
O=c1cc(N2CCOCC2)nc2n(Cc3cccc(Cl)c3)ccn12 [GSK2296823],Kd,PIK3CB,0.015 µM

# Source: paper PMC5540273 (PLoS ONE, 2017)
# 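Further: kd values determined as follow-up on hits from a single-replicate KINOMEscan panel screen.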
